Assay outcomes: PubChem, National Center for Advancing Translational Sciences (NCATS)
In the library only some 21% were active in any assay of this set; here they are far more common.
DT40 TDP1 CPT = growth inhibition of DT40 Tdp1-/-;hTDP1 cells with camptothecin (screen for TDP1 inhibitors); Potency, µM (series often up to 46.2 µM), inactives show top-dose activity change, negative = growth inhibition, most hits filed as inhibitors; 420,000 tested, 12% active; AID 686979; chicken DT40 Tdp1-/-;hTDP1 cells + 20 nM CPT, ATP luminescence, 48 h; further: potency means the concentration at half of the fitted maximal effect; on the % scale 0 is the no-effect control and ±100 the full control effect; nearly all actives have a fitted effect of over 55% in size
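Chicken DT40 Tdp1-/- cells complemented with human TDP1, 400 cells/well, exposed to compounds plus 20 nM camptothecin for at least 48 h at 37 C; viability read as ATP content by CellTiter-Glo luminescence.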
ClpP mod = qHTS Assay for Activators of ClpP; ATP-dependent Clp protease proteolytic subunit (Bacillus subtilis (strain 168)), P80244; purified B. subtilis ClpP, FRET peptide cleavage, 20 min; Potency, µM (doses to about 57.5 µM), inactives show top-dose activity change, negative = active; 340,000 tested, 1.9% active; AID 651965, 2013; active means well fitted falling curve with a large enough effect; inconclusive means small, poorly fitted or top-dose-only effect; inactive means no such curve, though single readings can be large or run the other way; further: potency means the concentration at half of the fitted maximal effect; the source files actives as falling curves though it sought activators and does not explain the sign; nearly all actives have a fitted effect of over 65% in size
Target sequence (P80244 whole entry, looked up): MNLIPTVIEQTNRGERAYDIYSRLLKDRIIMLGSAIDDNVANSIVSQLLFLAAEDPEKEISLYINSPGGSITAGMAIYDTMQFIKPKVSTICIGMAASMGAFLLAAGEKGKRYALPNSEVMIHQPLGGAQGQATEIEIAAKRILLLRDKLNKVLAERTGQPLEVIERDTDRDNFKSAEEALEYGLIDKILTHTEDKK
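FRET quenching reversal measured ClpP activation: 10 microg/mL B. subtilis ClpP at pH 8 with the FRET-FV decapeptide, read at 430 nm after 320 nm excitation. The 20-min minus 0-min signal was scaled between DMSO/no-enzyme wells and ADEP (5.8 microM final).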
D3 antag = antagonists of human D3 dopamine receptor; D3R cells, DiscoveRx beta-arrestin luminescence, antagonist mode; active compounds read low; 360,000 tested, 2.5% active; P35462; AID 652054; max response, negative = inhibition, %; in the data active means max response below about -50%; inconclusive means no clear call, values can overlap the other calls; further: on the % scale 0 is the no-effect control and ±100 the full control effect
Target sequence (P35462 whole entry, looked up): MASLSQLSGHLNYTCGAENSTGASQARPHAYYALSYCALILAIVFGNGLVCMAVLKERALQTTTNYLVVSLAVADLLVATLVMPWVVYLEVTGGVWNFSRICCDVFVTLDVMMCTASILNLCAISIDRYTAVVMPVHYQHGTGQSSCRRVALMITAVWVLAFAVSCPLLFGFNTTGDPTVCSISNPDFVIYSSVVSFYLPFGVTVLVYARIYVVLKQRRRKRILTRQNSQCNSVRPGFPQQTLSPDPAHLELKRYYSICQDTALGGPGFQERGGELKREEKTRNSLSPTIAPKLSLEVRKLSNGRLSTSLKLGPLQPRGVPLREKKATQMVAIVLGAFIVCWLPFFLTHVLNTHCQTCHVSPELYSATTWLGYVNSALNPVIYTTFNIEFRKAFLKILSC
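Cells expressing the human receptor were seeded at 1500 cells/well, incubated overnight at 37 degrees C in 5% CO2, then exposed to library compounds with dopamine controls for 90 minutes at 37 degrees C before luminescent detection.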
D3 ag = activates the human D3 dopamine receptor; D3R DiscoveRx beta-arrestin cells, luminescence, 90 min; max activation, %; 410,000 tested, 0.58% active; AID 652048; in the data active means max activation above about 30%; further: 0% is about no effect
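Agonist mode: compounds and dopamine controls were applied to plated cells for 90 min at 37 degrees C after an overnight attachment at 1500 cells/well. Luminescent read-out followed 30 - 60 minutes at room temperature with DiscoveRx detection reagent.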
IL1B secr inh = inhibitors of inflammasome signaling (IL-1 beta secretion); THP-1 LPS/ATP IL-1B secretion, AlphaLISA, 16 h; active compounds read low; activity change, % at 57.5 µM; 360,000 tested, 4.7% active; AID 743279; in the data active means activity change below about -50%; inconclusive means mostly about -30% to -49%; further: on the % scale 0 is the no-effect control and ±100 the full control effect
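THP-1 cells pretreated 1 hr with compounds (up to 57.5 uM final), then stimulated with LPS (250 ng/mL final) plus ATP (1.25 mM final); secreted IL-1B measured by AlphaLISA after 16 hr, decreased signal indicating inhibition.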
DT40 TDP1 no CPT = qHTS for Inhibitors of human tyrosyl-DNA phosphodiesterase 1 (TDP1): qHTS in cells in absence of CPT | DT40 Tdp1-/- hTDP1 cells, no CPT, ATP luminescence, 48 h | Potency, µM (top dose mostly 46.2 µM), without a hit: top-dose activity change, negative = growth inhibition, most hits filed as inhibitors | 420,000 tested, 15% active | AID 686978, 2013; further: potency means the concentration at half of the fitted maximal effect; on the % scale 0 is the no-effect control and ±100 the full control effect; nearly all actives have a fitted effect of over 55% in size
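Cells were dispensed at 400 per well, compounds added by pin tool, plates incubated ≥48 hr at 37 °C, then CellTiter-Glo added for 30 min at room temperature before luminescence reading. Line: DT40 Tdp1-/- complemented with hTDP1; camptothecin omitted.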
Numbers without * were called inactive; ? = inconclusive; . = no result shown. Unless noted, the call rests on the fitted dose curve; in most records, active means well fitted inhibition curve with a large enough effect; inconclusive means small, poorly fitted or top-dose-only effect; inactive means flat fitted curve, though single readings scatter.

SMILES	DT40 TDP1 CPT	ClpP mod	D3 antag	D3 ag	IL1B secr inh	DT40 TDP1 no CPT
CC1CN(c2ccc([N+](=O)[O-])c(NCCOc3ccccc3)c2)CCN1 (stereo unspecified)	?	.	?	-14.0	-61.6*	?
Nc1cc(S(=O)(=O)Nc2ccccc2Cl)ccc1N1CCCCC1	14.6µM*	-5.1%	2.2	13.1	-21.1	9.2µM*
CC1=C(C(=O)NCc2ccc(Cl)cc2)C2(CCCCC2)OC1=O	?	-2.5%	.	0.2	.	-25.5%
Cc1ccccc1CN1c2ccccc2S(=O)(=O)c2ccccc21	-11.5%	-7.4%	.	-10.5	.	-4.9%
COc1ccc2c(-c3ccccc3)cc(SCC(N)=O)nc2c1	-26.9%	.	5.1	5.8	-10.5	20.6µM*
CCOC(=O)c1c(NC(=O)c2ccncc2)sc(C)c1C	?	1.3%	1.7	0.3	-2.0	?
CCn1cc(-c2csc(N)n2)c(C)n1	2.2%	.	0.5	1.6	0.0	9.4%
c1cc2cc(CNc3nc(NCC4CC4)nc4ccsc34)ccc2o1	16.4µM*	-24.7%	0.0	-16.9	-78.1*	?
CCN1CCN(Cc2ccc(OCc3ccccc3)c(OC)c2)CC1	-5.9%	0.3%	-18.9	-9.2	-3.5	-18.3%
C=CCC[C@H](Cc1ccc(F)cc1)C(=O)OC[C@@H](NC(=O)[C@H](CC=C)CC(=O)NCCO)C(C)(C)C	?	0.9%	27.5	6.2	-3.5	?
Cc1ccc(C(C)(O)CS(=O)(=O)Cc2ccccc2Cl)cc1 (stereo unspecified)	-12.4%	-0.5%	-6.4	-5.6	11.6	1.5%
O=C(NC1CCN(Cc2ccccc2)CC1)c1ccc(Cn2c(=O)c3ccccc3n(Cc3ccc(F)cc3)c2=O)cc1	?	-16.0%	.	-22.6	.	?
COc1ccc(OCCN2CCOCC2)cc1	6.5%	-2.5%	8.9	1.0	15.7	5.0%
NS(=O)(=O)c1ccc(CCNC(=O)c2ccccc2OCc2ccc(F)cc2)cc1	-26.0%	.	2.6	2.5	5.8	?
C[C@@H](O[C@H]1OCCN(Cc2n[nH]c(=O)[nH]2)[C@H]1c1ccc(F)cc1)c1cc(C(F)(F)F)cc(C(F)(F)F)c1	18.8µM*	.	.	13.7	.	21.1µM*
COC(=O)C(Cc1ccc(O)cc1)NC(=O)C(CC(=O)OC(C)(C)C)NC(=O)OC(C)(C)C (stereo unspecified)	23.1%	.	10.9	1.8	9.2	11.7%
COc1ccc(-c2cc(C(F)(F)F)nc(S(=O)(=O)CCCC(=O)Nc3cccnc3Cl)n2)cc1OC	2.31µM*	.	?	-10.8	-107.2*	3.66µM*
CC(C)CNC(=S)NC1CC2CCCC(C1)N2Cc1cccs1 (stereo unspecified)	?	-0.9%	-76.0*	-29.2	-17.5	?
CCCc1n[nH]c2c1C(=O)CC(C)(C)C2	-7.2%	-1.3%	21.2	-0.1	17.4	1.3%
Cc1occc1C(=O)N(C)CC1CCCN(CCc2ccc(Cl)cc2)C1 (stereo unspecified)	?	-2.4%	?	-4.7	-21.7	20.6µM*
CN1C(=O)c2[nH]nc(-c3ccc(F)cc3)c2C1c1cccc(O)c1 (stereo unspecified)	?	-1.5%	.	14.2	.	?
COc1ccc(CCC(=O)N2CCCC(Nc3ccc(C)c(C)c3)C2)cc1OC (stereo unspecified)	?	0.4%	13.9	1.4	5.6	?
Cc1ccc(N2CCN(C(=O)c3cccn4c(=O)c5ccc(Cl)cc5nc34)CC2C)cc1 (stereo unspecified)	-27.2%	-6.0%	.	-0.7	.	2.5%
CCOc1ccc(OCC)c(NC(=O)CCNS(=O)(=O)c2cc(Br)cnc2N)c1	-9.9%	-9.6%	-19.8	-8.7	-15.8	-3.1%
NNc1nc(-c2ccccc2)cc(-c2ccccc2)n1	16.4µM*	-0.4%	1.1	-6.1	?	?
SMILES	DT40 TDP1 CPT	ClpP mod	D3 antag	D3 ag	IL1B secr inh	DT40 TDP1 no CPT
CC(C)COC(=O)NCC12C=CC(O1)C1C(=O)N(c3ccc(Cl)cc3)C(=O)C12 (stereo unspecified)	16.4µM*	-1.7%	-27.8	-8.5	-19.0	18.4µM*
C=CC1=C(C)/C(=C/c2[nH]c(Cc3[nH]c(/C=C4\NC(=O)C(C)=C4C=C)c(C)c3CCC(=O)O)c(CCC(=O)O)c2C)NC1=O	-48.5%	.	.	.	.	-13.6%
CCn1c(COc2cccc3cccnc23)nnc1SCC(=O)OC	-0.4%	-22.0%	19.1	1.2	-5.3	-1.2%
C=CCOc1ccc2c(c1)C(=NO)c1cc(OCC=C)ccc1-2	?	1.0%	21.5	4.3	?	23.1µM*
Cn1c(=O)n(-c2ccc3c(c2)OCO3)c2nc(-c3ccc(Cl)cc3)nc(C(N)=O)c21	15.5%	-11.1%	.	-10.6	.	?
COc1cc(OC)cc(C(=O)NC(=S)NNC(=O)[C@H]2C[C@@H]2c2ccccc2)c1	?	.	12.8	7.6	43.2	18.4µM*
c1ccc2c(c1)NC(c1ccncc1)n1c-2nc2ccccc21 (stereo unspecified)	?	28.2µM*	16.3	1.1	-18.5	-50.2%
CCOC(=O)C1=C(COC(=O)/C=C/c2cccc(F)c2)NC(=O)NC1C (stereo unspecified)	15.2%	.	13.3	7.9	4.4	14.5%
CC(C)CC1Nc2ccc(C(=O)NCCCN3CCOCC3)cc2NC1=O (stereo unspecified)	25.9µM*	.	-22.2	-10.3	1.2	16.4µM*
CCC1CCCCN1C(=O)Cn1c(=O)cc(C(F)(F)F)c2c(C)nn(C)c21 (stereo unspecified)	?	4.3%	.	-0.8	.	?
Cc1ccc(S(=O)(=O)N2CCCC(C(=O)NCCc3ccccc3)C2)cc1 (stereo unspecified)	-28.0%	.	29.4	19.3	35.0	-24.6%
O=C(Nc1ccccc1)C1Cc2c(-c3ccco3)ccnc2O1 (stereo unspecified)	?	-8.6%	22.2	-0.3	-6.1	?
CCN(CC)C(=O)C1CCCN(Cc2ccc(OC)c(C)c2)C1 (stereo unspecified)	-23.4%	-0.1%	?	-4.4	-21.3	3.5%
COC(=O)c1ccccc1NC(=O)CSc1nc(=O)cc(N)n1-c1ccccc1	8.3%	-4.6%	.	7.8	.	-18.3%
COc1ccc(C(=O)C2CCCN(Cc3cc(C)c(O)c(C)c3)C2)c(OC)c1 (stereo unspecified)	?	-4.4%	?	-25.0	?	20.6µM*
CCN1/C(=C/c2ccc3cc(C)ccc3[n+]2C)Sc2ccc3sccc3c21	0.411µM*	-0.8%	-15.6	-8.1	-13.4	0.581µM*
COc1ccc(-c2cc(C)no2)cc1S(=O)(=O)NCc1cccc(C)c1	8.3%	.	?	1.6	49.5	?
COc1ccccc1-c1cc2nc(C)c(CCC(=O)NCc3cccc(Cl)c3)c(C)n2n1	?	3.9%	.	-1.9	.	18.4µM*
O=C(CN1CCN(S(=O)(=O)/C=C/c2ccccc2)CC1)NCC(F)(F)F	2.7%	.	-13.0	-4.6	-5.5	-22.9%
O=C(CN1C(=O)NC2(CCCc3ccccc32)C1=O)Nc1cccc(S(=O)(=O)N2CCCCC2)c1 (stereo unspecified)	?	0.8%	-12.7	1.3	-1.7	16.4µM*
CC(=O)c1ccc(S(=O)(=O)N(C)CC(=O)N2CCCCCC2)cc1	-15.6%	-1.2%	-15.7	1.3	-2.4	4.3%
Cc1cc(C)c(C2=Nn3c(C)nnc3SC2C)cc1C (stereo unspecified)	18.4µM*	.	-5.4	4.3	26.2	11.6µM*
CCOC(=O)CNC(=O)CNC(=O)c1nn(-c2ccc(OC)c(OC)c2)c(=O)c2ccccc12	-18.0%	-0.4%	-2.4	-4.5	-8.0	-28.8%
